Source: PubChem BioAssay
FBW7 activator: activators of human E3 ligase FBW7; AlphaScreen FBW7–phospho-cyclin E peptide binding, activator screen; Q969H0; 650,000 compounds, 0.13% hits; normalized activity (activation), % at 26.1 µM; in the data active = normalized activity above about 1.9%;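 also: purified mutant Fbw7 with reduced substrate affinity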
MITF inh: inhibitors of human MITF; AlphaScreen MITF homodimerization, bead proximity signal; inhibition, % at 2.6 µM; 650,000 compounds, 0.91% hits; O75030; in the data active = inhibition above about 50%;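 also: 0% = vehicle wells with protein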
Target sequence (O75030 whole entry, looked up): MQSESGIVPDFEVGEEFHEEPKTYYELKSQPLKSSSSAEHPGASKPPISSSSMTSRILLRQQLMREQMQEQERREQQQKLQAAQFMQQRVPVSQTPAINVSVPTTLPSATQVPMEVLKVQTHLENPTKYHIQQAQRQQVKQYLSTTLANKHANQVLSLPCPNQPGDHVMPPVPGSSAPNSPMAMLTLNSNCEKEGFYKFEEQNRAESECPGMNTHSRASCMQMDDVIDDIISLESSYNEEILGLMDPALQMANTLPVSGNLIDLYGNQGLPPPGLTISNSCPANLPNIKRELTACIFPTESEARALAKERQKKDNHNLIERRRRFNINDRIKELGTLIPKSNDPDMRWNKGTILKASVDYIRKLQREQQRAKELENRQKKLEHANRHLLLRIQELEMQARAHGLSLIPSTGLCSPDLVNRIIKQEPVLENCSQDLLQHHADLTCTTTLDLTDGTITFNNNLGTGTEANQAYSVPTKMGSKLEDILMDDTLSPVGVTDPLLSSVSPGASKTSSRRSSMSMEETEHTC
GPR151 activ: activators of human GPR151; Q8TDV0; PathHunter beta-arrestin GPR151 cells, luminescence; activation, % at 11.2 µM; 650,000 compounds, 1% hits; in the data active = activation above about 4.9%;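 also: 0% = median of compound wells and 100% = cells with positive control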
TEAD-YAP inh: TEAD-YAP interaction inhibition | AID 1259422 | HEK-TIYL cells, TEAD-Gal4/YAP UAS-luciferase luminescence | inhibition, % at 9.12 µM | 640,000 compounds, 1.4% hits; in the data active = inhibition above about 32%;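 also: 0% = median of test compound wells and 100% = reference inhibitor wells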
GPR151 conf act: confirmation of human GPR151 activators; 6,700 tested, under 10 active; activation, % at 11.2 µM; shares compounds with GPR151 activ; GPR151 PathHunter beta-arrestin cells, luminescence, 90 min; % of EA-reagent control over plate median;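 active = mean percent activation across replicates above the confirmation screen cutoff of 4.91%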
GPR119 ag: GPR119 activation, counter-screen for GPR151 activators; shares compounds with GPR151 activ; GPR119 PathHunter beta-arrestin cells, luminescence, 90 min; 0 = compound-well median, 100 = enzyme-acceptor control; activation, % at 11.2 µM; 6,700 compounds, 0.3% hits; AID 1508611;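 active = mean percent activation in the counterscreen above 29.09%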;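 also: counterscreen on off-target GPR119 to flag nonselective hits from the GPR151 activator screen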
Active calls of the source: *; nt = no result shown. Most compounds without a hit are left out; they make up all but 3.5% or so of the library.

SMILES	FBW7 activator	MITF inh	GPR151 activ	TEAD-YAP inh	GPR151 conf act	GPR119 ag
COc1cc(/C=C/c2[nH]c(=O)[nH]c(=O)c2[N+](=O)[O-])cc(OC)c1OC	-0.1	10.3	7.7*	-3.2	-1.2	-4.2
C/C(CCc1ccc2c(c1)OCO2)=N\N=C(/N)SC1CC(=O)N(c2ccccc2)C1=O (configuration not stated)	0.3	13.5	6.1*	-3.8	-0.1	-13.4
COc1cc2nc(-c3ccccc3F)oc(=O)c2cc1OC	0.0	1.7	-0.4	-0.4	nt	nt
COc1cccc(CN2CCC(N3CCCC3)CC2)c1OC	-0.2	20.0	2.3	3.2	nt	nt
Cc1cccc2sc(NC(=O)/C=C\C(=O)O)nc12	0.2	14.3	6.8*	6.3	-0.3	16.1
Clc1ccc(N2CCN(Cc3ccco3)CC2)cc1	1.0	25.6	5.0*	0.6	0.3	6.6
COc1ccc(Nc2c(-c3ccc(N(C)C)cc3)nc3cnccn23)cc1	0.1	6.4	0.4	-2.7	nt	nt
Cc1ccc(C2C(C#N)C(=O)NC(=O)C2[n+]2ccccc2)cc1 (configuration not stated)	-0.1	-6.2	0.1	-10.1	nt	nt
O=C(CN1N=NC2C(=O)N(c3ccc(F)cc3F)C(=O)C21)Nc1ccccc1 (configuration not stated)	0.1	-10.5	0.9	-0.4	nt	nt
O=C1CC(N2CCN(C3CCCCC3)CC2)C(=O)N1c1ccc(Cl)cc1 (configuration not stated)	0.1	-15.5	6.8*	-7.2	0.8	-2.0
CCN(CC)C(=O)C1CCCN(c2ncc(C)c(NC3CC3)n2)C1 (configuration not stated)	0.0	23.1	-1.8	7.2	nt	nt
Cc1cc(O)c2c(c1)C(=O)c1cccc(O)c1C2=O	-0.3	15.4	0.0	-2.5	nt	nt
O=S(=O)(NC1CCCCC1)c1cccc2cccnc12	-0.3	-6.3	1.1	-14.8	nt	nt
COc1ccc(-n2c(O)c(C=NCc3ccc(F)cc3)c(=O)[nH]c2=O)cc1	0.1	18.4	7.1*	5.1	-1.2	-5.4
Nc1ncc(Br)cc1S(=O)(=O)N1CCN(C2CCCCC2)CC1	0.2	4.3	12.6*	3.6	1.0	9.7
Cc1csc(S(=O)(=O)N2CCC(CO)(Cc3ccccc3Cl)CC2)c1	0.0	-3.5	27.3*	-10.4	-1.1	-7.1
NC(=O)C[n+]1cccc(/C=N/O)c1	0.0	3.3	6.3*	-2.9	-0.4	-2.3
Cc1c(C(=O)Nc2c3c(nn2C(C)(C)C)CSC3)cccc1[N+](=O)[O-]	0.0	-5.1	0.2	15.4	nt	nt
CC1(C)Cc2c(sc(NC(=O)c3ccccc3)c2C(N)=S)CO1	-0.1	-4.0	-0.8	-63.8	nt	nt
Brc1ccc(-n2cc(-c3ccccc3)c3c(N4CCN(c5ccccc5)CC4)ncnc32)cc1	-0.1	6.8	-0.4	2.9	nt	nt
COc1ccc(N2CC(C(=O)NCCc3ccccc3)CC2=O)cc1 (configuration not stated)	-0.2	-55.5	0.3	-5.6	nt	nt
CCCSc1nnc2c(n1)OC(c1ccc(SC)cc1)Nc1ccccc1-2 (configuration not stated)	0.2	3.5	5.6*	-59.5	-0.2	4.7
O=C(NN=C1CCCCC1)C(O)(c1ccccc1)c1ccccc1	-0.1	-1.2	9.9*	5.6	3.0	14.1
O=C(O)/C=C/c1cn(-c2ccccc2)nc1-c1cccc([N+](=O)[O-])c1	0.1	14.6	5.3*	13.5	-1.0	-12.3
O=C(N/N=C/c1ccncc1)c1cc(Br)ccc1OCc1ccccc1	0.0	14.8	5.1*	-5.0	0.5	-1.8
SMILES	FBW7 activator	MITF inh	GPR151 activ	TEAD-YAP inh	GPR151 conf act	GPR119 ag
O=C(Cn1nc(C(=O)O)c2ccccc2c1=O)NC1CCCCC1	0.0	-3.0	-0.2	2.9	nt	nt
Cc1nc(N2CCC(C)CC2)c2c(C)c(C(=O)Nc3ccc(F)c(Cl)c3)sc2n1	-0.4	8.4	-0.2	-3.6	nt	nt
CCOC(=O)c1cn(CC)c2cc(F)c(OCC)cc2c1=O	-0.2	2.8	-1.9	7.5	nt	nt
Cc1ccc(CC(=O)NCc2nc(-c3ccccc3)no2)cc1	0.1	-0.1	5.7*	0.7	0.3	-5.3
Cc1nc(NC(=O)c2ccccc2O)sc1C(C)C	0.2	3.9	0.8	-27.0	nt	nt
COC(=O)c1cc(S(=O)(=O)N2CCC(C)CC2)ccc1F	0.9	18.1	11.5*	6.9	0.7	-4.2
